This is part of a sample that, as a whole, favours compounds with a hit. Of some 83,000 tested, about 20% had one in any assay.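 Assay: single dose, 48 h. Readout: percent growth (0 = no net growth; negative = cell death). Active: <10.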 The source made the active and inactive calls.
Columns and labels:
Experiment in all cases: NCI-60 one-dose screen, 48 h (100 = growth as untreated, 0 = no growth, -100 = all killed)
Details in all cases: 10 µM unless noted
HT29 colon = test system: HT29 colon
SNB-75 CNS = test system: SNB-75 CNS
SNB-19 CNS = test system: SNB-19 CNS
U251 CNS = test system: U251 CNS
PC-3 prostate = test system: PC-3 prostate
SK-MEL-5 melanoma = test system: SK-MEL-5 melanoma
LOX IMVI melanoma = test system: LOX IMVI melanoma
SK-MEL-28 melanoma = test system: SK-MEL-28 melanoma
SK-MEL-2 melanoma = test system: SK-MEL-2 melanoma
SN12C renal = test system: SN12C renal
UO-31 renal = test system: UO-31 renal
ACHN renal = test system: ACHN renal
CAKI-1 renal = test system: CAKI-1 renal
A498 renal = test system: A498 renal
CCRF-CEM leukemia = test system: CCRF-CEM leukemia
MOLT-4 leukemia = test system: MOLT-4 leukemia
SR leukemia = test system: SR leukemia
EKVX NSCLC = test system: EKVX NSCLC
TK-10 renal = test system: TK-10 renal
UACC-62 melanoma = test system: UACC-62 melanoma

Measured: growth

O=C(Nc1nc(-c2ccc(Cl)cc2)cs1)c1cc(O)c(O)c(O)c1
active: LOX IMVI melanoma 1.72% | UO-31 renal 6.01% | CAKI-1 renal 8.69% | CCRF-CEM leukemia 8.08% | MOLT-4 leukemia 4.68% | SR leukemia 0.551%
inactive: HT29 colon 71.9% | SNB-75 CNS 36.7% | SNB-19 CNS 25.9% | U251 CNS 23.5% | PC-3 prostate 46.9% | SK-MEL-5 melanoma 24.6% | SK-MEL-28 melanoma 42.9% | SK-MEL-2 melanoma 31.9% | SN12C renal 22.6% | ACHN renal 15.9% | A498 renal 77.1%

O=c1ccn(C2CCCO2)c(=O)[nH]1 (stereo unspecified)
inactive: HT29 colon 98.3% | SNB-75 CNS 91.9% | SNB-19 CNS 109% | U251 CNS 97.2% | PC-3 prostate 105% | SK-MEL-5 melanoma 111% | LOX IMVI melanoma 107% | SK-MEL-28 melanoma 108% | SK-MEL-2 melanoma 124% | EKVX NSCLC 107% | SN12C renal 109% | UO-31 renal 95.4% | TK-10 renal 120% | ACHN renal 98.7% | CAKI-1 renal 110% | CCRF-CEM leukemia 97% | MOLT-4 leukemia 97.7% | SR leukemia 114%

O=C(Nc1nc(-c2ccccc2)cs1)c1cc(O)c(O)c(O)c1
active: CCRF-CEM leukemia 9.11% | SR leukemia 8.07%
inactive: HT29 colon 80.8% | SNB-75 CNS 33.1% | SNB-19 CNS 41.5% | U251 CNS 32.1% | PC-3 prostate 58.8% | SK-MEL-5 melanoma 44.1% | LOX IMVI melanoma 40.2% | SK-MEL-28 melanoma 76.8% | SK-MEL-2 melanoma 56.8% | SN12C renal 50.5% | UO-31 renal 24.6% | ACHN renal 40.3% | CAKI-1 renal 26.4% | A498 renal 85.9% | MOLT-4 leukemia 17.1%

COc1c(C)c2c(c(O)c1C/C=C(\C)CCC(=O)OCCN1CCOCC1)C(=O)OC2
active: HT29 colon 1.17% | CAKI-1 renal 5.19%
inactive: SNB-75 CNS 49.1% | SNB-19 CNS 28% | U251 CNS 14.7% | PC-3 prostate 23.2% | UACC-62 melanoma 23.6% | LOX IMVI melanoma 18.4% | SK-MEL-28 melanoma 35.8% | SK-MEL-2 melanoma 25.7% | EKVX NSCLC 46% | SN12C renal 24.1% | UO-31 renal 15.4% | TK-10 renal 27.1% | ACHN renal 27% | A498 renal 30% | CCRF-CEM leukemia 18.6% | MOLT-4 leukemia 24.4%

CCOC(=O)/C(=C/c1ccccc1)C(=O)c1ccccc1
inactive: HT29 colon 84.1% | SNB-75 CNS 49.6% | SNB-19 CNS 85.4% | U251 CNS 68.1% | PC-3 prostate 80.6% | SK-MEL-5 melanoma 66.5% | SK-MEL-28 melanoma 94.3% | SN12C renal 72.6% | UO-31 renal 53.1% | ACHN renal 70.5% | CAKI-1 renal 78.1% | A498 renal 87.5% | MOLT-4 leukemia 33.1%
active: LOX IMVI melanoma -26.9% | CCRF-CEM leukemia 3.43% | SR leukemia 6.68%

CCOC(=O)C1=C(COCCN)NC(C)=C(C(=O)OC)C1c1ccccc1Cl (stereo unspecified)
inactive: HT29 colon 11.4% | SNB-75 CNS 72.3% | SNB-19 CNS 102% | U251 CNS 52.8% | PC-3 prostate 66.9% | UACC-62 melanoma 60.5% | LOX IMVI melanoma 32.3% | SK-MEL-28 melanoma 75.9% | SK-MEL-2 melanoma 90.2% | EKVX NSCLC 83.9% | SN12C renal 75.9% | UO-31 renal 45.4% | TK-10 renal 67.8% | ACHN renal 43.8% | CAKI-1 renal 64.5% | A498 renal 62.4% | CCRF-CEM leukemia 66.2% | MOLT-4 leukemia 67%

O=C(Nc1nc2ccccc2s1)c1cc(-c2ccc(F)cc2)n2nc(-c3ccccc3)cc2n1
inactive: HT29 colon 74.5% | SNB-75 CNS 38.4% | SNB-19 CNS 71.3% | U251 CNS 18.2% | PC-3 prostate 56.9% | SK-MEL-5 melanoma 72.6% | LOX IMVI melanoma 45.6% | EKVX NSCLC 68.8% | SN12C renal 57.5% | UO-31 renal 51.4% | TK-10 renal 129% | ACHN renal 13.5% | CAKI-1 renal 53.2% | CCRF-CEM leukemia 21.6% | MOLT-4 leukemia 61.9% | SR leukemia 18.6%
active: A498 renal -9.36%

CC[C@]1(O)CC2CN(CCc3c([nH]c4ccccc34)[C@@](C(=O)OC)(c3cc4c(cc3OC)N(C)[C@H]3[C@@](O)(C(=O)OC)[C@H](OC(C)=O)[C@]5(CC)C=CCN6CC[C@]43[C@@H]65)C2)C1 (stereo partly specified)
inactive: SNB-19 CNS 43.8% | U251 CNS 17.3% | PC-3 prostate 28.1% | LOX IMVI melanoma 18.9% | SK-MEL-2 melanoma 34.3% | EKVX NSCLC 49.6% | SN12C renal 39.6% | UO-31 renal 18.9% | TK-10 renal 62.6% | ACHN renal 21.9% | CAKI-1 renal 26.8% | CCRF-CEM leukemia 10.7% | MOLT-4 leukemia 16.4% | SR leukemia 10.2%
active: HT29 colon 3.18% | SNB-75 CNS 5.29% | SK-MEL-5 melanoma -61.3% | A498 renal -15.6%

COc1cc2c(-c3nc4cc(Cl)c(F)cc4s3)cc(=O)oc2c(C)c1OC
inactive: SNB-19 CNS 34.7% | PC-3 prostate 19.2%
active: HT29 colon -80% | SNB-75 CNS -90.3% | U251 CNS -92.3% | SK-MEL-5 melanoma -84.2% | LOX IMVI melanoma -73.5% | SK-MEL-2 melanoma -82.2% | SN12C renal -73.8% | UO-31 renal -94.4% | ACHN renal -83.8% | CAKI-1 renal -78.5% | CCRF-CEM leukemia -72.5% | MOLT-4 leukemia -43% | SR leukemia -53.9%

CCCCCCC/C(=N\N=C(N)N)c1ccc(O)cc1
inactive: SNB-75 CNS 81.6% | SNB-19 CNS 37.1% | U251 CNS 30.7% | PC-3 prostate 24.6% | UACC-62 melanoma 51.4% | LOX IMVI melanoma 31.4% | SK-MEL-28 melanoma 60.4% | SK-MEL-2 melanoma 48.3% | EKVX NSCLC 55.1% | SN12C renal 39.6% | UO-31 renal 42.8% | TK-10 renal 67.5% | ACHN renal 47.6% | CAKI-1 renal 66.5% | A498 renal 46.6% | CCRF-CEM leukemia 39.7% | MOLT-4 leukemia 24.9%
active: HT29 colon 3.57%

O=[N+]([O-])c1cnc(Sc2ccncn2)c([N+](=O)[O-])c1
inactive: HT29 colon 76.5% | SNB-75 CNS 95.2% | SNB-19 CNS 102% | U251 CNS 100% | PC-3 prostate 96.3% | SK-MEL-5 melanoma 92% | LOX IMVI melanoma 96.8% | SK-MEL-28 melanoma 98.3% | SK-MEL-2 melanoma 110% | SN12C renal 96.9% | UO-31 renal 48.8% | CAKI-1 renal 64.9% | A498 renal 87% | SR leukemia 11.8%
active: TK-10 renal -37.8% | ACHN renal -29.6% | CCRF-CEM leukemia -49.2% | MOLT-4 leukemia -41.2%

O=C(/C(=C/c1ccc([N+](=O)[O-])cc1)c1ccccc1)c1ccccc1
active: LOX IMVI melanoma 5.01% | CCRF-CEM leukemia 0.582% | MOLT-4 leukemia -2.9% | SR leukemia 0.152%
inactive: HT29 colon 44.1% | SNB-75 CNS 70.6% | SNB-19 CNS 75.9% | U251 CNS 52.6% | PC-3 prostate 59.1% | SK-MEL-5 melanoma 43.6% | SK-MEL-28 melanoma 97.9% | SK-MEL-2 melanoma 24.9% | SN12C renal 35.1% | UO-31 renal 43.1% | ACHN renal 40.9% | CAKI-1 renal 48.6% | A498 renal 77%

CC1(C)OC(=O)C(=Cc2ccccc2Br)C(=O)O1
inactive: HT29 colon 103% | SNB-75 CNS 81.8% | SNB-19 CNS 94.3% | U251 CNS 96.8% | PC-3 prostate 92.5% | SK-MEL-5 melanoma 97.6% | LOX IMVI melanoma 94.1% | SK-MEL-28 melanoma 115% | SK-MEL-2 melanoma 97.6% | SN12C renal 96.6% | UO-31 renal 92.2% | ACHN renal 102% | CAKI-1 renal 94.8% | CCRF-CEM leukemia 98.2% | MOLT-4 leukemia 99.5% | SR leukemia 79.7%

COc1cc(/C=C/C(=O)c2c(-c3ccc(Cl)cc3)nc3sc(C)nn23)cc(OC)c1OC
inactive: HT29 colon 86.6% | SNB-75 CNS 77.3% | SNB-19 CNS 90.8% | U251 CNS 76.4% | PC-3 prostate 53.6% | SK-MEL-5 melanoma 20.9% | LOX IMVI melanoma 61.6% | SK-MEL-28 melanoma 94% | SK-MEL-2 melanoma 44% | SN12C renal 78.3% | UO-31 renal 51.2% | ACHN renal 73.8% | CAKI-1 renal 93.7% | CCRF-CEM leukemia 32.5% | MOLT-4 leukemia 48.3% | SR leukemia 26.1%

COc1cc(/C=C/C(=O)c2c(-c3ccc(F)cc3)nc3sc(C)nn23)cc(OC)c1OC
active: HT29 colon 6.07% | LOX IMVI melanoma -19.7% | SK-MEL-2 melanoma -26.5% | CCRF-CEM leukemia -9.53% | SR leukemia 4.81%
inactive: SNB-75 CNS 10.2% | SNB-19 CNS 84.9% | U251 CNS 21.3% | PC-3 prostate 59.9% | SK-MEL-5 melanoma 27.1% | SK-MEL-28 melanoma 65.7% | SN12C renal 35.9% | UO-31 renal 21.5% | ACHN renal 24.6% | CAKI-1 renal 15.2% | MOLT-4 leukemia 13.4%

N#Cc1cccc(/C=C(/C(=O)c2ccccc2)c2ccccc2)c1
active: CCRF-CEM leukemia 2.7% | MOLT-4 leukemia 4.97% | SR leukemia 3%
inactive: HT29 colon 70.1% | SNB-75 CNS 69.4% | SNB-19 CNS 83% | U251 CNS 60.1% | PC-3 prostate 66.5% | SK-MEL-5 melanoma 49.3% | LOX IMVI melanoma 14.1% | SK-MEL-28 melanoma 100% | SK-MEL-2 melanoma 34.5% | SN12C renal 49.4% | UO-31 renal 49.3% | ACHN renal 45% | CAKI-1 renal 55.5% | A498 renal 74.3%

O=C(/C(=C/c1cccc([N+](=O)[O-])c1)c1ccccc1)c1ccccc1
inactive: HT29 colon 52.7% | SNB-75 CNS 56.8% | SNB-19 CNS 77% | U251 CNS 56.3% | PC-3 prostate 64% | SK-MEL-5 melanoma 41.5% | LOX IMVI melanoma 10.7% | SK-MEL-28 melanoma 92.8% | SK-MEL-2 melanoma 28.8% | SN12C renal 35.6% | UO-31 renal 48.8% | ACHN renal 40.1% | CAKI-1 renal 47.7% | A498 renal 66.2%
active: CCRF-CEM leukemia 1.9% | MOLT-4 leukemia 4.09% | SR leukemia 4.42%

COc1cc(C2=NN(C(C)=O)C(c3ccc(OC(C)=O)cc3OC(C)=O)O2)c(OC(C)=O)c2ccccc12 (stereo unspecified)
inactive: HT29 colon 29.9% | SNB-75 CNS 50.4% | SNB-19 CNS 36.7% | U251 CNS 15.7% | PC-3 prostate 42.9% | SK-MEL-28 melanoma 23.7% | SK-MEL-2 melanoma 24.9% | SN12C renal 19.1% | ACHN renal 16.3% | A498 renal 25.2%
active: SK-MEL-5 melanoma 7.09% | LOX IMVI melanoma 2.78% | UO-31 renal 5.38% | CAKI-1 renal 8.08% | CCRF-CEM leukemia -1.14% | MOLT-4 leukemia -2.56% | SR leukemia 2.88%

From PubChem BioAssay (NCI)
